Assay outcomes: PubChem, The Scripps Research Institute Molecular Screening Center
This is a sample that favours compounds with a hit; in the whole collection about 5.7% have one here.
DAX1 inh-1 – DAX1 (NR0B1) inhibitors, primary screen, cell-based, HEK293, Gal4-DAX1, luciferase luminescence | Nuclear receptor subfamily 0 group B member 1 (Homo sapiens), P51843 | HEK293 Gal4-DAX1 luciferase reporter | inhibition, % at 6.75 µM | 0.99% of 340,000 active | AID 504766, 2011;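 active means inhibition above the mean over all tested compounds plus 3 SD, cut at about 4.2% in these data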;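 further: 0% = DAX1-transfected cells with DMSO and 100% = empty-vector control cells with DMSO; inhibition shows as a rise in luminescence from relieved DAX1 repression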
ssDAF12 agonist – S. stercoralis DAF-12 nuclear receptor activators, primary screen, cell-based, luminescence, HEK293, GRIP1 co-expression, lit1-tk-luc | HEK293 ssDAF-12/GRIP1 lit1-tk-luc reporter; % of 3 µM dafachronic acid response | activation, % at 6.8 µM | 1% of 370,000 active;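 active means activation above the mean over all tested compounds plus 3 SD, cut at about 0.9% in these data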;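 further: 0% = DMSO-only wells and 100% = 3 µM delta7-dafachronic acid wells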
hcDAF12 agonist – H. contortus DAF-12 nuclear receptor activators, primary screen, cell-based, luminescence, HEK293, lit1-tk-luc reporter. HEK293 hcDAF-12 lit1-tk-luc reporter; 0% DMSO, 100% Δ7-dafachronic acid. activation, % at 6.8 µM. 1.4% of 370,000 active;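 active means activation above the mean of all tested compounds plus 3 SD, cut at about 5.5% in these data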;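 further: 100% = response to 3 µM Δ7-dafachronic acid high control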
DAX1 inh-2 – DAX1 (NR0B1) inhibitors on StAR promoter, primary screen, cell-based, luminescence, SF-1 (NR5A1), full-length DAX-1; HEK293T StAR-luciferase reporter, SF-1/DAX-1 repression relief; inhibition, % at 6.8 µM; 1.1% of 370,000 active;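 active means inhibition above the mean over all tested compounds plus 3 SD, cut at about 3.6% in these data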;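 further: 0% = DAX-1 cells with DMSO and 100% = cells lacking DAX-1 with DMSO; higher inhibition means more luminescence from relief of DAX-1 repression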
hgDAF-12 ag – H. glycines DAF-12 receptor agonists, primary screen, cell-based, luminescence, HEK293, GAL4 fusion, UAS-luciferase; Nuclear hormone receptor DAF-12 (Heterodera glycines), GAL4 fusion; HEK293 GAL4-hgDAF12 UAS-luciferase reporter, agonist luminescence; normalized to butyrate control; activation, % at 6.8 µM; 1.8% of 370,000 active; AID 687014, 2013;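 active means activation above a cutoff set at the mean of all screened compounds plus 3 SD, cut at about 10% in these data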;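 further: 0% = DMSO wells and 100% = sodium butyrate wells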
AHR activator – AHR activators, primary screen, cell-based, luminescence, luciferase reporter, human. 2.5% of 320,000 active. AHR-responsive luciferase reporter cells. activation, % at 5 µM. Aryl hydrocarbon receptor (Homo sapiens), P35869; in the data active means activation above about 47%;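 further: 0% = vehicle wells and 100% = reference agonist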
Target sequence (P35869 whole entry, looked up): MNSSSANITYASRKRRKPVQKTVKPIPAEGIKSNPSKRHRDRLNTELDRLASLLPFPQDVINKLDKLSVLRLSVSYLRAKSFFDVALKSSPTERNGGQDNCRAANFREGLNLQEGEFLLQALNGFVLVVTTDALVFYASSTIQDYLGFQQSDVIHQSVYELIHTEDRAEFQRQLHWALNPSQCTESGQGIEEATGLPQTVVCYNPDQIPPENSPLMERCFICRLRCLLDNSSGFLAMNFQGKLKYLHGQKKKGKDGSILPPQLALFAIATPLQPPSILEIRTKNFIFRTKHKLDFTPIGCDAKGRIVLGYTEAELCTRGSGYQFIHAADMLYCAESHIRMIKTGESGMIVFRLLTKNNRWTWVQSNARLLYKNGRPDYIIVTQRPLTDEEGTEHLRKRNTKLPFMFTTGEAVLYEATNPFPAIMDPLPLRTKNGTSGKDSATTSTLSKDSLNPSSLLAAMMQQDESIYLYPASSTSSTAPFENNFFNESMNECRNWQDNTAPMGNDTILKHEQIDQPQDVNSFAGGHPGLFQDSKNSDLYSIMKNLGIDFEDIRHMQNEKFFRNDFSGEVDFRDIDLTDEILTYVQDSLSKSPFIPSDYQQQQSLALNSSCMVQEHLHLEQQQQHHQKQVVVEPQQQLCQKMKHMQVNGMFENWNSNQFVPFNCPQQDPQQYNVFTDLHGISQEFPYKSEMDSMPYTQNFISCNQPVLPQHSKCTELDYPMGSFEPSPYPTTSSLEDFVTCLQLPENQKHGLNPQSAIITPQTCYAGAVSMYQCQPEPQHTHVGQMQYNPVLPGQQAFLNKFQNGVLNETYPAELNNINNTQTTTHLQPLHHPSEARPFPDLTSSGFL
DAX1 inh confirm – DAX1 (NR0B1) inhibitors relieving SF-1 repression, confirmation, cell-based, luminescence, HEK293T, full-length DAX-1, SF-1 activated StAR promoter; AID 652134, 2013; shares compounds with DAX1 inh-2; 87% of 2,400 active; inhibition, % at 6.8 µM; HEK293T StAR-promoter luciferase reporter, SF-1/DAX-1 repression;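 active means inhibition above the average of every tested compound plus 3 SD, cut at about 3.8% in these data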;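 further: 0% = DAX-1 cells with DMSO and 100% = no DAX-1 control cells with DMSO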
SF1 mutant ctr – StAR reporter signal changes without DAX1, counter-screen for DAX1 inhibitor project, cell-based, luminescence, AF-2 mutant SF-1, transactivation; shares compounds with DAX1 inh-2; HEK293 StAR-luciferase, SF-1 AF2 mutant; inhibition, % at 6.8 µM; 78% of 2,400 active; AID 652136, 2013;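 active means inhibition above the mean of all tested compounds plus 3 SD, cut at about 3% in these data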;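 further: 0% = DAX-1 transfected cells with DMSO and 100% = cells without DAX-1 with DMSO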
Starred values were filed as active, the others as inactive; nt = no result shown.

SMILES	DAX1 inh-1	ssDAF12 agonist	hcDAF12 agonist	DAX1 inh-2	hgDAF-12 ag	AHR activator	DAX1 inh confirm	SF1 mutant ctr
O=C(N/N=C/c1ccc2cccnc2c1)c1ccco1	1	0	3	5.0*	12*	-2	14*	7.2*
Cc1ccc(S(=O)(=O)Nc2cccc(C(=O)NCC3(N4CCCCC4)CCCCC3)c2)cc1F	0	-1	1	6.2*	-1	0	4.6*	3.8*
CCC(C)[C@H](NC(=O)C1COC(O)([C@H](Cc2ccccc2)NC(=O)[C@@H](NC(=O)OCc2ccccc2)C(C)C)CN1C)C(=O)N[C@H](C(=O)OC)C(C)C (some centres undefined)	nt	0	-1	nt	-4	nt	nt	nt
CC(C)CCn1c(=O)c2sccc2n2c(CCCC(=O)N3CCC(N4CCCCC4)CC3)nnc12	1	-1	2	4.7*	0	0	4.6*	4.1*
c1ccn2c(SCc3ccc4c(c3)OCCO4)nnc2c1	2	-1	3	4.5*	4	1	5.3*	3.5*
COC(=O)[C@@]12C[C@@H](CC(=O)NCc3ccc(C)o3)C(=O)N(CCc3ccc(OC)c(OC)c3)C1=CCC(C)(C)C2	nt	-1	0	5.8*	0	nt	2	1
COc1cccc(CN2CCNC(=O)C2CC(=O)N(C)C2CCOCC2)c1 (centres undefined)	0	-1	-1	0	-1	1	nt	nt
Cc1cccc(N2CCN(C(=O)/C=C/c3cccs3)CC2C)c1 (centres undefined)	1	-1	3	0	-1	1	nt	nt
COc1ccc(N=C2C(=S)N(c3ccc(OC)cc3)C(=NS(=O)(=O)c3ccccc3)N2c2ccccc2)cc1	2	0	5	8.2*	13*	nt	2	4.2*
O=C(Nc1cccc(-c2ccc(N3CCOCC3)nn2)c1)c1ccccc1	-1	-1	2	4.7*	6	-2	3	2
O=C(Nc1ccccc1)c1cccc(C(=O)Nc2ccccc2)n1	0	-1	2	0	0	2	nt	nt
CCN(CC)C(=O)Oc1ccc2c(=O)c(-c3ccc(OC)cc3)coc2c1	1	-2	-2	1	6	-3	nt	nt
COc1ccc(NC(=S)NCCCN2CCOCC2)cc1	3	-1	0	0	1	-1	nt	nt
Cc1nc2ccccc2nc(=O)c1NNc1ccccc1	1	0	2	1	9	nt	nt	nt
CCOc1ccc(NC(=O)NC2CCCCCCC2)cc1	3	0	5	9.8*	12*	nt	9.0*	4.0*
O=C(Cc1ccccc1)NNC(=O)Nc1ccc(Cl)c(Cl)c1	0	-2	-2	0	0	4	nt	nt
CC(=O)c1ccc(NS(=O)(=O)Cc2ccccc2)cc1	0	-1	0	0	2	1	nt	nt
CC(C)(C)c1ccc(C(=O)Nc2nnc(SCC(=O)NCC3CCCO3)s2)cc1 (centres undefined)	-1	0	5	11*	10	-1	8.9*	6.1*
CCOc1ccc(NC(=O)c2ccc3c(c2)N(C)CCS3)cc1	2	-1	1	5.0*	10	nt	5.0*	3
CN(N=O)c1ccc(C=C2C=Cc3ccccc32)cc1	5.0*	1.0*	7.4*	6.3*	11*	nt	12*	6.8*
Cc1csc(NC(=O)c2cc(C)on2)n1	1	0	0	7.0*	6	2	6.8*	5.9*
